Tested on: HCI11 (cells of an ER-positive luminal breast cancer xenograft)
Assay: cell viability (% of vehicle); higher = less cytotoxic
Conditions: 10 µM; 72 h
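Further: PDX cells carrying CMV promoter-driven luciferase, viability read as total photon flux per second by IVIS imaging following D-luciferin, vehicle control 0.1% DMSO.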

Structure (SMILES) | cell viability
NC(N)=NS(=O)(=O)c1ccc(N)cc1 [Sulfaguanidine] | 86.1
Cc1cc(C2CCCCC2)n(O)c(=O)c1 [Ciclopirox] | 51.7
Cl.NC12CC3CC(CC(C3)C1)C2 [Amantadine HCl] | 98.7
CCOc1nc2cccc(C(=O)OCc3oc(=O)oc3C)c2n1Cc1ccc(-c2ccccc2-c2nc(=O)o[nH]2)cc1 [Azilsartan Medoxomil] | 94.2
NNC(=O)c1ccncc1.Nc1ccc(C(=O)O)c(O)c1 [Pasiniazid] | 122
CCOc1cc(N)c(Cl)cc1C(=O)NCC1CN(Cc2ccc(F)cc2)CCO1.O=C(O)CC(O)(CC(=O)O)C(=O)O (stereo unspecified) [Mosapride Citrate] | 116
Cc1cc(C2CCCCC2)n(O)c(=O)c1.NCCO [Ciclopirox ethanolamine] | 69.4
Nc1cccc2c1C(=O)N(C1CCC(=O)NC1=O)C2=O (stereo unspecified) [Pomalidomide (CC-4047)] | 108
COC1C(OC(N)=O)C(O)C(Oc2ccc3c(O)c(NC(=O)c4ccc([O-])c(CC=C(C)C)c4)c(=O)oc3c2C)OC1(C)C.[Na+] (stereo unspecified) [Novobiocin Sodium] | 75.6
O=C1NC(=O)[C@@H](c2c[nH]c3ccccc23)[C@H]1c1cn2c3c(cccc13)CCC2 [Tivantinib (ARQ 197)] | 111
CNCc1ccc(-c2[nH]c3cc(F)cc4c3c2CCNC4=O)cc1.O=P(O)(O)O | 85.9
CC(=O)N[C@H](Cc1ccc2ccccc2c1)C(=O)N[C@H](Cc1ccc(Cl)cc1)C(=O)N[C@H](Cc1cccnc1)C(=O)N[C@@H](CO)C(=O)N[C@@H](Cc1ccc(O)cc1)C(=O)N[C@H](CCCNC(N)=O)C(=O)N[C@@H](CC(C)C)C(=O)N[C@@H](CCCNC(=N)N)C(=O)N1CCC[C@H]1C(=O)N[C@H](C)C(N)=O [Cetrorelix] | 102
COc1ccc(C=Cc2cc(OC)c(OC)c(OC)c2)cc1OP(=O)([O-])[O-].[Na+].[Na+] [Fosbretabulin (Combretastatin A4 Phosphate (CA4P)) Disodium] | 115
COC(=O)NC(C(=O)NC(Cc1ccccc1)C(O)CN(Cc1ccc(-c2ccccn2)cc1)NC(=O)C(NC(=O)OC)C(C)(C)C)C(C)(C)C.O=S(=O)(O)O (stereo unspecified) | 140
NC(=O)N1CCC(CC(=O)N2CCC(C3c4ncc(Br)cc4CCc4cc(Cl)cc(Br)c43)CC2)CC1 (stereo unspecified) [Lonafarnib] | 163
C#C[C@]1(O)CC[C@H]2[C@@H]3CCC4=CCCC[C@@H]4[C@H]3C(=C)C[C@@]21CC [Desogestrel] | 87.2

Reference: the supplement of paper PMC6992640
